# High-throughput results as filed in PubChem.
# PAFAH1B3 FP inh = PAFAH1B3 (human) inhibition | recombinant PAFAH1B3, FP-rhodamine probe, fluorescence polarization | Q15102 | AID 492972 | actives 0.28% (n = 340,000) | inhibition, % at 3.39 µM;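 active means inhibition above the screen-wide average of all tested compounds plus 3 SD, cut at about 25% in these data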;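 further: 0% = enzyme with DMSO only and 100% = wells lacking PAFAH1B3 protein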
# Fam108B inh = Fam108B inhibition, counter-screen for RBBP9 inhibitors | recombinant Fam108B, FP-Rh probe fluorescence polarization | inhibition, % at 9.51 µM | actives 0.33% (n = 300,000) | AID 1947;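 active means inhibition above the screen mean inhibition plus 3 SD, computed separately per campaign, cut at about 18% in these data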;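 further: inhibitors lower polarization as less probe binds the enzyme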
# pPAFAH inh = pPAFAH (human) enzyme inhibition; AID 463082; recombinant pPAFAH, FP-rhodamine probe fluorescence polarization; inhibition, % at 3.39 µM; Q13093; actives 1.5% (n = 330,000);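 active means inhibition above the mean inhibition across the screen plus 3 SD, cut at about 25% in these data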;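 further: inhibitors block binding of the rhodamine activity-based probe so polarization drops; 0% = enzyme with DMSO and 100% = wells lacking pPAFAH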
# PME-1 primary = PME-1 (human) inhibition. recombinant PME-1, FP-Rh probe fluorescence polarization. actives 0.53% (n = 320,000). Q9Y570. inhibition, % at 5.9 µM. AID 2130;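 active means inhibition above the campaign mean of all compounds plus 3 SD, cut at about 26% in these data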;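 further: competitive labeling of PME-1 active site by serine hydrolase directed probe; 0% = PME-1 with DMSO and 100% = wells lacking PME-1 enzyme; inhibitors block probe labeling so polarization falls and inhibition rises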
# PAFAH2 inh = PAFAH2 (human) inhibition; inhibition, % at 3.39 µM; actives 0.99% (n = 340,000); recombinant PAFAH2, FP-rhodamine activity probe, fluorescence polarization;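 active means inhibition above the mean over all tested compounds plus 3 SD, cut at about 30% in these data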;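 further: inhibitors block probe labeling of enzyme so polarization drops; 0% = enzyme with DMSO and 100% = wells lacking PAFAH2 protein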
# PAFAH1B2 inh = PAFAH1B2 (human) inhibition | P68402 | recombinant PAFAH1B2, FP-rhodamine activity probe, fluorescence polarization | inhibition, % at 3.39 µM | actives 1.2% (n = 340,000);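 active means inhibition above the mean of all tested compounds plus 3 SD, cut at about 24% in these data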;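 further: 0% = enzyme with DMSO and 100% = wells lacking PAFAH1B2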
# Target sequence (P68402 whole entry, looked up): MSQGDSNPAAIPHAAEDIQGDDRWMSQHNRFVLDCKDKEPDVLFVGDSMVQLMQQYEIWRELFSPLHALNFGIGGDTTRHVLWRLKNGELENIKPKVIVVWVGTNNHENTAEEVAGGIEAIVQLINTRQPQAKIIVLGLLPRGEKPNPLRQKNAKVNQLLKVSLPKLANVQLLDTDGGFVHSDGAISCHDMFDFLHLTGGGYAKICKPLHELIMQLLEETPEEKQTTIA
# * marks the source's active call; other numbers are inactive results; . = not tested or not shown. Hits are enriched below; roughly 2.8% of the tested compounds scored in any of these assays.
SMILES,PAFAH1B3 FP inh,Fam108B inh,pPAFAH inh,PME-1 primary,PAFAH2 inh,PAFAH1B2 inh
CCC(C)c1ccc(OCCn2cc(/C=N/NC(=O)CSc3nnc(C)s3)c3ccccc32)cc1 (centres undefined),13.5,0.3,26.1*,4.4,-12.5,4.0
Cn1cc(/C=C(\NC(=O)c2ccccc2)C(=O)NCCN2CCOCC2)c2ccccc21,-6.5,2.9,3.6,4.6,5.0,-9.2
C#CCN1c2ccccc2Sc2cccnc21,14.6,12.5,9.7,28.6*,7.0,10.4
COc1cc(C)ccc1OCC(=O)OCC(=O)NCC1CCCCC1,10.1,.,4.8,.,-1.5,3.7
COc1cc(Br)c(S(=O)(=O)Nc2c(C)n(C)n(-c3ccccc3)c2=O)cc1OC,9.4,5.9,2.4,2.7,1.9,-0.2
Cc1ccc2cc(CCNS(=O)(=O)c3ccc(Br)cc3)c(=O)[nH]c2c1C,-6.1,1.1,3.9,2.5,4.4,29.9*
